PMC6602471

Molecular target: RUNX1 (Homo sapiens, UniProt Q01196 1-453)
Assay: custom PBM; custom protein-binding microarray; buffer, salt, pH and temperature not stated; high values mean tight binding
Conditions: dsDNA, one strand shown

RUNX1, sequence (Q01196 whole entry): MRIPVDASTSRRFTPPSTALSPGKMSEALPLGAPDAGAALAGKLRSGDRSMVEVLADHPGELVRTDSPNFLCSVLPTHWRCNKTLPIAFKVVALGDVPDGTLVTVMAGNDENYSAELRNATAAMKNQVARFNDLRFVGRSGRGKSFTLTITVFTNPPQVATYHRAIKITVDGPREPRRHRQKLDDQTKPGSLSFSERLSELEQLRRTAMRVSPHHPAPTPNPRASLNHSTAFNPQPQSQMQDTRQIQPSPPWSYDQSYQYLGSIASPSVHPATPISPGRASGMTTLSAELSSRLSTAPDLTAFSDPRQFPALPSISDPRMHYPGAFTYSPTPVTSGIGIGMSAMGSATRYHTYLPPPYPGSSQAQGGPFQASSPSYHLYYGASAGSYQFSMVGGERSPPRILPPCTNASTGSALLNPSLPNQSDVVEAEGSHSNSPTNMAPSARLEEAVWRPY

Question: With “CGCGCACTGTGTGGTTGCGCACATACGCACACATACACATACACACATACACATACGCAC” as the sequence, how does the binding signal read?
Answer: 11 log fluorescence intensity

Question: “CGCGCAGTCTGTGGTTGCGCACATACGCACACATACACATACACACATACACATACGCAC” was tested. Which binding signal did it give?
Answer: 11.4 log fluorescence intensity

Question: Which binding signal does the source give for “GCATACGGCTGGCGTCAGCCACATACGCACACATACACATACACACATACACATACGCAC” here?
Answer: 11 log fluorescence intensity

Question: For “GCATACGGCTGTCGTCAGCCACATACGCACACATACACATACACACATACACATACGCAC”, which binding signal is on record?
Answer: 10.9 log fluorescence intensity

Question: Which binding signal does the source give for “CGCGCACTCTGCGGTTGCGCACATACGCACACATACACATACACACATACACATACGCAC” here?
Answer: 12.8 log fluorescence intensity

Question: How did the binding signal turn out when “GCATACGGCTGACTTCAGCCACATACGCACACATACACATACACACATACACATACGCAC” was run?
Answer: 10.9 log fluorescence intensity

Question: How did the binding signal turn out when “GCGCACATTTCCCTTAAATCATACACGCACACATACACATACACACATACACATACGCAC” was run?
Answer: 11 log fluorescence intensity

Question: “GCGCACATTTCCAGTAAATCATACACGCACACATACACATACACACATACACATACGCAC” was tested. Which binding signal did it give?
Answer: 10.9 log fluorescence intensity

Question: How did the binding signal turn out when “CGCGCACTCTGTGGTTGCTCACATACGCACACATACACATACACACATACACATACGCAC” was run?
Answer: 11.4 log fluorescence intensity

Question: How did the binding signal turn out when “CGCGCACTCTGGGGTTGCGCACATACGCACACATACACATACACACATACACATACGCAC” was run?
Answer: 10.9 log fluorescence intensity

Question: How did the binding signal turn out when “CGCGCACTCAGTGGTTGCGCACATACGCACACATACACATACACACATACACATACGCAC” was run?
Answer: 11 log fluorescence intensity

Question: Which binding signal does the source give for “CGCGCACTCTGTGGTTGAGCACATACGCACACATACACATACACACATACACATACGCAC” here?
Answer: 11.5 log fluorescence intensity

Question: Which binding signal does the source give for “GCGCACATTTCCTGTAAATCATACACGCACACATACACATACACACATACACATACGCAC” here?
Answer: 10.9 log fluorescence intensity

Question: For “GCGCACATTTCCCGTATATCATACACGCACACATACACATACACACATACACATACGCAC”, which binding signal is on record?
Answer: 11 log fluorescence intensity

Question: “GCATACGGCTGACGTAAGCCACATACGCACACATACACATACACACATACACATACGCAC” was tested. Which binding signal did it give?
Answer: 11 log fluorescence intensity

Question: With “CGCGCACTCTGTGGTTACGCACATACGCACACATACACATACACACATACACATACGCAC” as the sequence, how does the binding signal read?
Answer: 11.7 log fluorescence intensity

Question: “GCGCACATTACCCGTAAATCATACACGCACACATACACATACACACATACACATACGCAC” was tested. Which binding signal did it give?
Answer: 10.9 log fluorescence intensity

Question: How did the binding signal turn out when “GCATACGGCTGACGTCAGACACATACGCACACATACACATACACACATACACATACGCAC” was run?
Answer: 10.9 log fluorescence intensity

Question: “CGCGCATTCTGTGGTTGCGCACATACGCACACATACACATACACACATACACATACGCAC” was tested. Which binding signal did it give?
Answer: 11.4 log fluorescence intensity

Question: With “GCATACGGCTGACGTCAACCACATACGCACACATACACATACACACATACACATACGCAC” as the sequence, how does the binding signal read?
Answer: 11 log fluorescence intensity

Question: Which binding signal does the source give for “GCGCACATTCCCCGTAAATCATACACGCACACATACACATACACACATACACATACGCAC” here?
Answer: 11 log fluorescence intensity

Question: How did the binding signal turn out when “CGCGCACTTTGTGGTTGCGCACATACGCACACATACACATACACACATACACATACGCAC” was run?
Answer: 11.6 log fluorescence intensity

Question: Which binding signal does the source give for “GCATACGGCTGACCTCAGCCACATACGCACACATACACATACACACATACACATACGCAC” here?
Answer: 11 log fluorescence intensity

Question: How did the binding signal turn out when “GCATACGGCAGACGTCAGCCACATACGCACACATACACATACACACATACACATACGCAC” was run?
Answer: 11 log fluorescence intensity

Question: With “GCGCACATTTCCCATAAATCATACACGCACACATACACATACACACATACACATACGCAC” as the sequence, how does the binding signal read?
Answer: 11 log fluorescence intensity

Question: Which binding signal does the source give for “GCGCACCTTTCCCGTAAATCATACACGCACACATACACATACACACATACACATACGCAC” here?
Answer: 10.9 log fluorescence intensity

Question: Which binding signal does the source give for “GCATACGGCTCACGTCAGCCACATACGCACACATACACATACACACATACACATACGCAC” here?
Answer: 10.9 log fluorescence intensity

Question: With “GCGCACATTTCCCCTAAATCATACACGCACACATACACATACACACATACACATACGCAC” as the sequence, how does the binding signal read?
Answer: 10.9 log fluorescence intensity

Question: For “GCATACGGCTGACGTCAGCTACATACGCACACATACACATACACACATACACATACGCAC”, which binding signal is on record?
Answer: 10.9 log fluorescence intensity

Question: How did the binding signal turn out when “GCATACTGCTGACGTCAGCCACATACGCACACATACACATACACACATACACATACGCAC” was run?
Answer: 10.9 log fluorescence intensity

Question: How did the binding signal turn out when “CGCGCACTCTGTGGGTGCGCACATACGCACACATACACATACACACATACACATACGCAC” was run?
Answer: 10.9 log fluorescence intensity

Question: Which binding signal does the source give for “CGCGCACCCTGTGGTTGCGCACATACGCACACATACACATACACACATACACATACGCAC” here?
Answer: 11.4 log fluorescence intensity

Question: “GCATACGGCTGACGTCAGCAACATACGCACACATACACATACACACATACACATACGCAC” was tested. Which binding signal did it give?
Answer: 10.9 log fluorescence intensity
